Values joined by “and” are separate entries in the source; they are usually repeats but may differ in a detail not shown here. Equal values may be shown once. The campaign covered roughly 390,000 compounds. About 4,000 (1%) were called active. Another 7% or so got no clear call; they are omitted. Calls come from the whole dose curve; as a rule, active = well fitted inhibition curve with a large enough effect; inconclusive = small, poorly fitted or top-dose-only effect, or another doubt; inactive = no such curve, though single readings can be large or run the other way. The list comes from a sample in which actives are over-represented; it also holds similar structures and randomly drawn compounds. A structure can be active in one record and inactive in another.
Potency is the fitted concentration of half-maximal effect.

In this assay the target is DNA polymerase iota (Homo sapiens) (UniProt Q9UNA4). Briefly: qHTS for Inhibitors of Polymerase Iota. The following applies: Pol iota fluorescent replication assay, 10 min; series mostly up to 115 µM; activity, negative = inhibition: at the top concentration. An outline of the steps: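 Fluorescent replication assay read twice, at 0 min and 10 min after adding 50 nM (final) substrate. Enzyme (10 nM) and compounds were first incubated 15 min at room temperature; enzyme-free buffer wells were negative controls.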
DNA polymerase iota (Homo sapiens), sequence (Q9UNA4 whole entry, looked up): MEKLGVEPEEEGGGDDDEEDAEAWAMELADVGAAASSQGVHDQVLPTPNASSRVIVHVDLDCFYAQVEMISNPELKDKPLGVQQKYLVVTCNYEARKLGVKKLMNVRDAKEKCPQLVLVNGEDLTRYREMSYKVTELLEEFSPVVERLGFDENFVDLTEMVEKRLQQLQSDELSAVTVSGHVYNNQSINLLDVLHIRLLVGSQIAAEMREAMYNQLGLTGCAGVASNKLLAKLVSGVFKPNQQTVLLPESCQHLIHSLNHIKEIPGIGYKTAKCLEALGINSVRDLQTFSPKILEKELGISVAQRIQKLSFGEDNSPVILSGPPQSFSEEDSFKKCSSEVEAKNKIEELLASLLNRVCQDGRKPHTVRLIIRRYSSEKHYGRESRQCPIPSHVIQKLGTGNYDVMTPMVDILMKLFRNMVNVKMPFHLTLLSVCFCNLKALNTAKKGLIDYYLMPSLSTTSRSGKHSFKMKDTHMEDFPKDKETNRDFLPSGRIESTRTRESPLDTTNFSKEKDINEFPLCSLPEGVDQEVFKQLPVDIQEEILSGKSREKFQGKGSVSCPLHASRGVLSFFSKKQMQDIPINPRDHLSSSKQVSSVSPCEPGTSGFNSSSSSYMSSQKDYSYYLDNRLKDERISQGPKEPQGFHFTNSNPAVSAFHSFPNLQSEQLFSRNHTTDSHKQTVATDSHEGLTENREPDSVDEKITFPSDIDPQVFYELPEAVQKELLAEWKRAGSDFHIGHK
Background: qHTS replaces the single test concentration by a dilution series.
As for `O=C(CCSCc1ccccc1F)N1CCN(c2ccc(Cl)cc2)CC1`, the “activity, negative = inhibition” value is 5.1% (inactive). Regarding `CO[C@H]1O[C@@H]2O[C@@]3(C)CC[C@@H]4[C@@H](C)CC[C@@H]([C@H]1C)[C@@]24OO3`, the “activity, negative = inhibition” value was 3.25% (inactive). Same read-out and setting: the figure for `CCNC(=O)c1sccc1-n1cccc1` is -2.91% (inactive); for `OC[C@H]1O[C@@H](n2cnc3c(N[C@H]4CC5CCC4C5)ncnc32)[C@H](O)[C@@H]1O` (stereo not given in full) it is -2.71% [at 58.9 µM] (inactive). Take `CN(C(=O)CN1C(=O)/C(=C/c2ccc(Cl)cc2)SC1=S)C1CCS(=O)(=O)C1` (stereo not given): the “activity, negative = inhibition” value is -7.32% (inactive). On to `Cc1cc(C)c2nc(-c3ccco3)cc(C(=O)O)c2c1`, for which the Potency was 11.2 µM (active).

Take `CN1CCOC1c1ccc(C2OCCN2C)cc1` (stereo not given): the Potency was 20 µM (active). As to `O=C(CCc1nc2sc3c(c2c(=O)[nH]1)CCCC3)NCC(=O)Nc1ccccc1Br`, the Potency was 50.1 µM (active). In the case of `COC(=O)CN1C(=O)N/C(=C/c2ccc(OC)c(C)c2OC)C1=O`, the “activity, negative = inhibition” value was 76.4% (inactive). As for `CC1CCN(C(=O)c2ccc3c(=O)n4c(nc3c2)CCCCC4)CC1`, the “activity, negative = inhibition” value was 2.81% (inactive). As to `Cc1ccc(C(=O)OCC(=O)NCc2cc(C)c(O)c(C)c2)cc1S(=O)(=O)N1CCCCC1`, the Potency was 79.4 µM (active). Regarding `COc1cccc(C(=O)Nc2ccc3oc(-c4ccc5ccccc5c4)nc3c2)c1`, the “activity, negative = inhibition” value was -20.5% (inactive). Regarding `O=C(COC(=O)/C=C/c1cccc(Cl)c1)NCCc1ccccc1`, the “activity, negative = inhibition” value was 17.7% (inactive). Consider `Cc1ccc(C)c(NC(=S)NNC(=S)Nc2ccc(C(C)C)cc2)c1`, for which the “activity, negative = inhibition” value is -14.7% (inactive).

For `CCCNC(=O)C(CC)n1nc(CC)n2c(cc3oc(C)cc32)c1=O` (stereo not given), the “activity, negative = inhibition” value is 16.9% (inactive). `O=C(CSc1nc(=O)n(Cc2cccnc2)c2c1CCC2)Nc1ccc(F)cc1F`: the “activity, negative = inhibition” value was 30.7% (inactive). In the case of `Clc1ccccc1CSc1nnc(-c2ccco2)c(-c2ccco2)n1`, the Potency is 14.1 µM (active).

Consider `CCN(CCCNC(=O)c1cc(Nc2ccc(OC)cc2)nc2ccccc12)c1cccc(C)c1`, for which the “activity, negative = inhibition” value was 17.7% (inactive).

For `Cc1ccc(CCNC(=O)c2ccc3c(c2)N(Cc2cc(C)ccc2C)C(=O)c2ccccc2S3=O)cc1` (stereo not given), the “activity, negative = inhibition” value is -18.7% (inactive). With `COc1ccccc1NC(=O)CN1C(=O)c2ccccc2Sc2ccc(C(=O)N3CCCC3)cc21`, the Potency was 79.4 µM (active). For the molecule `Cc1ccc(-c2nnc(SCC(=O)NCc3ccccc3)nc2-c2ccc(C)cc2)cc1`, the “activity, negative = inhibition” value is 8% (inactive). For the molecule `CCOc1n[nH]c(-c2ccccc2)n1`, the “activity, negative = inhibition” value is 23% (inactive). Take `CCCS(=O)(=O)C(=C1Nc2ccccc2N1)S(=O)(=O)CCC`: the “activity, negative = inhibition” value is 2.05% (inactive).

With `O=C(O)c1cccnc1NC1CCCC1`, the Potency is 89.1 µM (active). Turning to `CCC(C)(C)NC(=O)c1cc([N+](=O)[O-])ccc1N1CCCCC1`, the “activity, negative = inhibition” value is 12% (inactive). As to `O=C(CCc1nc(CN2CCN(S(=O)(=O)c3ccc(Br)cc3)CC2)no1)N1CCCCC1`, the “activity, negative = inhibition” value is 10.5% (inactive). As for `Fc1ccc(CSc2nc(NCc3ccccc3)c3ccccc3n2)cc1`, the “activity, negative = inhibition” value is 2.18% (inactive).

Regarding `COc1ccc(CCNC(=O)c2c3c(nc4ccccc24)C(=O)N(C2CCCCC2)C3)cc1OC`, the “activity, negative = inhibition” value was 8.03% (inactive). For the molecule `CCOC(=O)c1c(SCC(=O)Nc2cccc(C)c2C)nc(=O)[nH]c1C`, the “activity, negative = inhibition” value was -9.72% (inactive). On to `CCOC(=O)N1CCC(C(N)=O)CC1`, for which the “activity, negative = inhibition” value was 10.7% (inactive). As to `Cc1cccc(OCC(=O)NCCNC(=O)c2cccnc2)c1`, the “activity, negative = inhibition” value is -19.7% (inactive). As to `COc1ccc(CC(=O)n2nc(-c3cccnc3)nc2N)cc1`, the “activity, negative = inhibition” value is 18.7% (inactive). Take `CCOc1ccc(C(=O)/C=C/c2cn(CC(O)CN3CCCCCC3)c3ccccc23)cc1` (stereo not given): the “activity, negative = inhibition” value was -23.7% (inactive).

In the case of `Cc1ccc(S(=O)(=O)c2nc(-c3ccco3)oc2SCC(=O)Nc2ccc(F)cc2)cc1`, the “activity, negative = inhibition” value was -29.2% (inactive). `O=C1c2ccccc2-c2ncnc3c(N4CCOCC4)cc(N4CCOCC4)c1c23`: the “activity, negative = inhibition” value is 12.6% (inactive). For `Cc1ccc(-n2c(=O)c3cccnc3n2CC(=O)Nc2ccccc2C(F)(F)F)cc1C`, the “activity, negative = inhibition” value is -0.67% (inactive). On the same count and under the same terms, to `CCOc1ccccc1NC(=O)CN1CCN(S(=O)(=O)c2ccc(Br)cc2)CC1` belongs 3.35% (inactive); to `CN(C)c1nccc(NCc2ccccc2)c1C#N`, 18.2% (inactive); to `CCc1cccc(C)c1NS(=O)(=O)c1ccc(-c2cc(C)no2)s1`, -1.65% (inactive). For the molecule `Cc1nc(N2CCOCC2)sc1C(=O)NN`, the Potency was 7.08 µM (active). For the molecule `Cn1c(CC(=O)NNC(=O)c2ccccc2F)nc2ccccc21`, the Potency is 70.8 µM (active). Regarding `CC(C)(C)n1ncc2c(=O)n(Cc3ccc(Cl)cc3)cnc21`, the Potency entry was “inactive and 10 µM (active)”.

As for `C/C=C(\C)C(=O)N1CC2(CC(c3cccc(NC(=O)CCCCC)c3)=NO2)C[C@@H]1C(N)=O` (stereo not given in full), the “activity, negative = inhibition” value is -29.5% (inactive). As to `CCn1c(C(=O)Nc2cc(Cl)ccc2C)cc2sc(Cl)cc21`, the “activity, negative = inhibition” value was 36.3% (inactive). On to `O=C(Cc1ccccc1)Nc1cccc(C(=O)N/N=C/c2ccco2)c1`, for which the “activity, negative = inhibition” value is 4.91% (inactive). For the molecule `COC(=O)c1cc2occc2n1Cc1nc(-c2ccc(C)cc2)oc1C`, the “activity, negative = inhibition” value was -13.4% (inactive). As to `O=S(=O)(c1ccc2nc(N3CCN(c4cccc(Cl)c4)CC3)ccc2c1)N1CCCCC1`, the “activity, negative = inhibition” value was -5.47% (inactive).

With `COc1cc(C(CC(=O)NCCC(C)C)N2Cc3ccccc3C2=O)cc(OC)c1OC` (stereo not given), the “activity, negative = inhibition” value was 5.25% (inactive). With `CC(=O)c1ccc(S(=O)(=O)N2CCN(c3nc4c(C)c(C)ccc4cc3C#N)CC2)cc1`, the “activity, negative = inhibition” value is -12.5% (inactive). In the case of `Cc1cc(OC(C)C(=O)Nc2sc3c(c2C(N)=O)CCCC3)ccc1Cl` (stereo not given), the “activity, negative = inhibition” value is -7.08% (inactive).

These data come from PubChem BioAssay AID588590 (National Center for Advancing Translational Sciences (NCATS), 2011).
